# According to PubChem BioAssay:
# Values without a mark were called inactive. The rule behind the calls is not given here.
# Test system: Aerobactin synthetase IucA (Klebsiella pneumoniae hvKP1)
# Experiment: Biochemical IucA enzyme inhibition primary screen of the Spectrum library (AID 1346200);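 note: 100% = wells without compound and 0% = wells lacking enzyme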
# Conditions: malachite green pyrophosphate, A620, at 8 µM, active compounds read low
row,SMILES,activity remaining
1,COc1ccccc1OCCNCC(O)COc1cccc2[nH]c3ccccc3c12 (stereo unspecified),120%
2,COc1ccc(C2Sc3ccccc3N(CCN(C)C)C(=O)C2OC(C)=O)cc1 (stereo unspecified),114%
3,O=C(O)CCC(=O)c1ccc(-c2ccccc2)cc1,115%
4,CCC(/C=C/[C@@H](C)[C@H]1CCC2C3CC=C4C[C@@H](O)CC[C@]4(C)C3CC[C@@]21C)C(C)C (stereo partly specified),101%
5,CC(C)c1c(C(=O)c2ccccc2)c(-c2ccccc2)c(-c2ccc(F)cc2)n1CC[C@@H](O)C[C@@H](O)CC(=O)O,116%
6,OC1C(O)C(O)C(O)C(O)C1O (stereo unspecified),103%
